# Test results published in PubChem BioAssay AID1345085 (National Center for Advancing Translational Sciences (NCATS), 2018).
# Inconclusive results are not listed. The source made the active and inactive calls. Calls come from the whole dose curve; as a rule, active = well fitted cell-killing curve with a large enough effect; inconclusive = small, poorly fitted or top-dose-only effect, or effect the other way; inactive = no such curve, though single readings can be large or run the other way.
# Test system: CASKI
# Assay: Confirmatory qHTS for gynecologic anti-cancer compounds from libraries of approved drugs and bioactive compounds; note: nearly all actives have a fitted effect of over 55% in size
# Conditions: gynecologic cancer cell panel viability, ATPlite luminescence, 48 h; series mostly up to 57.6 µM
# Summary of the method: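 Viability is measured as ATP-dependent luciferase light using ATPlite, read 15 min after reagent addition at room temperature. Compounds, in DMSO, span 57.5 uM down to 0.977 nM over 11 threefold steps for 48 h.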
# % is set by controls: 0 for no effect and ±100 for the full control effect; potency is the fitted concentration of half-maximal effect.
Compound,Potency,"activity change, negative = viability loss"
CNC(=O)c1ccccc1Nc1nc(Nc2ccc(N3CCOCC3)cc2OC)ncc1Cl,6.11 µM (active),–
Nc1cccc(-c2cc3c(Oc4cccc(O)c4)ncnc3[nH]2)c1,7.69 µM (active),–
CC[C@@]1(O)C(=O)OCc2c1cc1n(c2=O)Cc2cc3c(CN(C)C)c(O)ccc3nc2-1,1.09 µM (active),–
OCc1ccc(-c2ccc(-c3ccc(CO)s3)o2)s1,inactive,–
Cc1ccc(C(=O)Nc2ccc(CN3CCN(C)CC3)c(C(F)(F)F)c2)cc1C#Cc1cnc2cccnn12,21.7 µM (active),–
CCC1C(=O)N(C)c2cnc(Nc3ccc(C(=O)NC4CCC(N5CCN(CC6CC6)CC5)CC4)cc3OC)nc2N1C(C)C (centres undefined),6.11 µM (active),–
Nc1ccccc1NC(=O)c1ccc(CNc2nccc(-c3cccnc3)n2)cc1,8.63 µM (active),–
COC(C(=O)N1Cc2[nH]nc(NC(=O)c3ccc(N4CCN(C)CC4)cc3)c2C1)c1ccccc1 (centres undefined),7.69 µM (active),–
CNC(=O)CN1CCC(Oc2cc3c(Nc4cccc(Cl)c4F)ncnc3cc2OC)CC1,10.9 µM (active),–
O=C1c2c(O)ccc(O)c2C(=O)c2c(NCCNCCO)ccc(NCCNCCO)c21,7.69 µM (active),–
CCCCN(CCCC)C(=O)CN1C[C@H](c2ccc3c(c2)OCO3)[C@@H](C(=O)O)[C@@H]1c1ccc(OC)cc1,inactive,–
CCN(CC)CCNC(=O)c1c(C)[nH]c(/C=C2\C(=O)Nc3ccc(F)cc32)c1C,56.2 µM (active),–
NC(=O)c1cccc2cn(-c3ccc([C@@H]4CCCNC4)cc3)nc12,inactive,–
C[C@]12CCC(=O)C=C1[C@@H]1C[C@@H]1[C@H]1[C@@H]3[C@@H]4C[C@@H]4[C@@]4(CCC(=O)O4)[C@@]3(C)CC[C@@H]12,inactive,–
COc1cc2c(Oc3ccc(-c4cnc(Nc5ccc(F)cc5)n(C)c4=O)cc3F)ccnc2cc1OCCCN1CCOCC1,inactive,–
CNc1nc(Nc2ccc(C(=O)N3CCOCC3)cc2OC)ncc1Cl,inactive,–
c1cc(N[C@@H]2CCNC2)nc(-c2cnc3ccc(-c4cn[nH]c4)cn23)c1,27.3 µM (active),–

Compound,Potency,"activity change, negative = viability loss"
Nc1nccc(Oc2ccc(NC(=O)c3c[nH]cc(-c4ccc(F)cc4)c3=O)cc2F)c1Cl,12.2 µM (active),–
O=C(CCCCCCNC(=O)c1cnc(N(c2ccccc2)c2ccccc2)nc1)NO,21.7 µM (active),–
CCc1nc(C(N)=O)c(Nc2ccc(N3CCC(N4CCN(C)CC4)CC3)c(OC)c2)nc1NC1CCOCC1,11.9 µM (active),–
COc1cc(N2CCC(N(C)C)CC2)ccc1Nc1ncc(Cl)c(Nc2ccccc2P(C)(C)=O)n1,7.69 µM (active),–
CC[C@H](CC#N)OC(=O)N[C@@H](C)c1cccc(NC(=O)Nc2ccc(-c3cnco3)c(OC)c2)c1,inactive,–
Nc1ccccc1NC(=O)c1ccc(CNC(=O)OCc2cccnc2)cc1,15.3 µM (active),–
COc1ccc(-c2cc3nccn3c(Nc3ncccc3C(N)=O)n2)cc1OC,inactive,–
Cn1c(=O)c(F)c(Nc2ccc(I)cc2F)c2c(=O)n(CC(O)CO)cnc21 (centres undefined),24.3 µM (active),–
CC(Oc1ccc2[nH]nc(/C=C/c3cnn(CCO)c3)c2c1)c1c(Cl)cncc1Cl (centres undefined),5.44 µM (active),–
COc1cccc2c1C(=O)c1c(O)c3c(c(O)c1C2=O)C[C@@](O)(C(=O)CO)C[C@@H]3O[C@H]1C[C@H](N)[C@H](O)[C@H](C)O1,8.63 µM (active),–
Nc1ccc(-c2ccc3ncc4ccc(=O)n(-c5cccc(C(F)(F)F)c5)c4c3c2)cn1,1.93 µM (active),–
COc1ccc2c(c1)c(CC(=O)O)c(C)n2C(=O)c1ccc(Cl)cc1,inactive,–
CC(=O)O[C@H]1C(=O)[C@@]2(C)[C@H]([C@H](OC(=O)c3ccccc3)[C@]3(O)C[C@H](OC(=O)[C@H](O)[C@@H](NC(=O)c4ccccc4)c4ccccc4)C(C)=C1C3(C)C)[C@]1(OC(C)=O)CO[C@@H]1C[C@@H]2O,–,-4.63% [at 10.7 µM] (inactive)
COc1ccc(OC)c(-c2nnc3ccc(-c4ccc(OC)c(O[C@@H]5CCOC5)c4)nn23)c1,inactive,–
Cc1cc(Nc2nc(N[C@@H](C)c3ccc(F)cc3)c(C#N)cc2F)n[nH]1,13.7 µM (active),–
Cc1csc(NC(=O)c2sc3nc4c(c(C(F)(F)F)c3c2N)CCC4)n1,5.44 µM (active),–
Cc1c(NC(=O)OCC2COCCN2)cn2ncnc(Nc3ccc4c(cnn4Cc4cccc(F)c4)c3)c12 (centres undefined),19.3 µM (active),–
